Outcome and AC50 data for 40 compounds are collected here from PubChem BioAssay (EPA / NIEHS).

Inconclusive results are not listed. The source made the active and inactive calls. The calls were made as follows: active = hit-call score of the fitted dose curve at least 0.9, where 1 is the maximum; inconclusive = response in the unintended direction; inactive = score below 0.9.

The target of this assay is human Retinoic Acid Receptor gamma (RARg), RARG (gene 5916) (UniProt P13631). Description: ATG_RARg_TRANS: Attagene TRANS-FACTORIAL HepG2 Assay for human Retinoic Acid Receptor gamma (RARg) (AID 2283009).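 As to AC50: AC50 is for reporter induction above DMSO meaning RARg activation.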 On the procedure: ATG_TRANS is a cell-based, multiplexed-readout assay that uses HepG2, a human liver cell line, with measurements taken at 24 hours after chemical dosing in a 24-well plate.ATG_RARg_TRANS is one of 30 assay component(s) measured or calculated from the ATG_TRANS assay. It is designed to make measurements of mRNA induction, a form of inducible reporter, as detected with fluorescence intensity signals by Reverse transcription polymerase chain reaction (RT-PCR) and Capillary electrophoresis technology.Data from the assay component ATG_RARg_TRANS was analyzed into 1 assay endpoint. This assay endpoint, ATG_RARg_TRANS, was analyzed in the positive analysis fitting direction relative to DMSO as the negative control and baseline of activity. Using a type of inducible reporter, measures of mRNA for gain-of-signal activity can be used to understand the reporter gene at the transcription factor-level as they relate to the gene RARG. Furthermore, this assay endpoint can be referred to as a primary readout, because this assay has produced multiple assay endpoints where this one serves a reporter gene function. To generalize the intended target to other relatable targets, this assay endpoint is annotated to the nuclear receptor intended target family, where the subfamily is non-steroidal.
Sequence of human Retinoic Acid Receptor gamma (RARg), RARG (gene 5916) (P13631 whole entry, looked up): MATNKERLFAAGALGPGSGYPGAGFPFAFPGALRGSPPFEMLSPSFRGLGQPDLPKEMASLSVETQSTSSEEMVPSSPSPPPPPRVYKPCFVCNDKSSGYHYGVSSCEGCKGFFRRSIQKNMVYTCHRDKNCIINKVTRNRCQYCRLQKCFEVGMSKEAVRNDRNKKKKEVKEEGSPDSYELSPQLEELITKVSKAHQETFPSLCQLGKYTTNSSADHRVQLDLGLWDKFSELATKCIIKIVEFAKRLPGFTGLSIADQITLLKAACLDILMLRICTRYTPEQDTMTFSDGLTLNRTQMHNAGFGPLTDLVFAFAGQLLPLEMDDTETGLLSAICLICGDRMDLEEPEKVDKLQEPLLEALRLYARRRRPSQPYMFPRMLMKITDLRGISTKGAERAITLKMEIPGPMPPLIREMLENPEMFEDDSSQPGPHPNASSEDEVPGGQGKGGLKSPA
Human liver HepG2 cells are transiently transfected with multiple reporter transcription units (MRTUs) in 6-well plates using FuGene 6 reagent (Roche; 3 ml FuGene/1 mg DNA). The MRTU constructs are regulated by a cis-regulating element (promoter). […] A major difference between the CIS and TRANS system is that in CIS activities of endogenous TFs are measured, whereas the TRANS assay evaluates changes in activities of exogenous, chimeric NR-Gal4 proteins. […] At the end of 24 hour incubation, total RNA was isolated using TriZol reagent (Invitrogen). The isolated RNA is then reverse-transcribed using oligo(dT) primer and Mo-MLV reverse transcriptase (Invitrogen) with DNAse I (Ambion) treatment for 30 min. The one-tenth of the produced cDNA was amplified by PCR using Taq DNA polymerase (Invitrogen) and two reporter sequence-specific primers. The PCR products were fluorescently labeled by primer extension with 6-arboxyfluorescein (6-FAM) 5'-labeled reporter sequence-specific primer (2 min at 95 C, 20 s at 68 C and 10 min at 72 C) and these products were digested with 5U of HpaI (New England Biolabs) for 2h at 37 C. […] The raw capillary electrophoresis data was processed using Attagraph software (Attagene).
Turning to `C=CCOCC(CO)(CO)CO`, the outcome was inactive. For the compound `NNc1nc(-c2ccc([N+](=O)[O-])cc2)cs1`, the result was inactive.

With `O=P(O)(O)CCC(F)(F)C(F)(F)C(F)(F)C(F)(F)C(F)(F)C(F)(F)F`, the outcome was inactive. Same read-out and setting: as for `Cc1cc(Cc2cc(C)cc(C(C)(C)C)c2O)c(O)c(C(C)(C)C)c1`, the entry is “inactive”; as for `CCN(CC)CC`, “inactive”; as for `FC(F)(F)C1(F)C(F)(F)C(F)(F)C(F)(F)C(F)(C(F)(F)F)C1(F)F` (stereo not given), “inactive”. Take `CCCCc1oc2ccccc2c1C(=O)c1cc(I)c(OCCN(CC)CC)c(I)c1`: the result was inactive.

On to `O=C(NCc1ncc(C(F)(F)F)cc1Cl)c1c(Cl)cccc1Cl`, for which the call was inactive. Same read-out and setting: as for `O=S(=O)(O)c1ccc2cc(O)ccc2c1`, the entry is “inactive”; as for `CC[N+](CC)(CC)Cc1ccccc1`, “inactive”; as for `CCc1cccc(CC)c1N(COC)C(=O)CS(=O)(=O)O`, “inactive”. On the same count and under the same terms, as for `O=C(c1cc(O)c(O)c(O)c1)c1ccc(O)c(O)c1O`, the entry is “inactive”; as for `C=CC(=O)OCCN(CC)CC`, “inactive”. Same read-out and setting: under `O=C(O)C(F)(F)OC(F)(F)C(F)(F)OC(F)(F)C(F)(F)OC(F)(F)C(F)(F)C(F)(F)C(F)(F)F` stands “inactive”; under `CCCCc1ccc2ccccc2c1S(=O)(=O)O`, “inactive”; under `O=C(O)CN(CCCN(CC(=O)O)CC(=O)O)CC(=O)O`, “inactive”. For `FC(F)(F)C1(F)C(F)(F)C(F)(F)C(F)(F)C1(F)F`, the result was inactive. Still for that read-out and setting: under `O=C1OC(=O)C(F)(F)C1(F)F` stands “inactive”; under `c1cc[nH]c1`, “inactive”. Same read-out and setting: as for `CCCCCCCCCCCCOC(=O)c1cc(O)c(O)c(O)c1`, the entry is “inactive”; as for `C[N+](C)(CCCNS(=O)(=O)CCC(F)(F)C(F)(F)C(F)(F)C(F)(F)C(F)(F)C(F)(F)F)CC(=O)[O-]`, “inactive”.

Regarding `CCCCCCCCCCCCCC[n+]1ccccc1`, the result was inactive. Same read-out and setting: under `CC(C)(C)C1CCCCC1O` (stereo not given) stands “inactive”; under `COCC1CCC(CO)CC1` (stereo not given), “inactive”; under `CC(C)(C)c1ccc(O)c(O)c1`, “inactive”.

For `CCCCCCCCCCCCCCCC(=O)OC`, the compound was called inactive. Still for that read-out and setting: as for `c1ccc2c(c1)CCC2`, the entry is “inactive”; as for `CCCCCCCCCCCC(=O)O`, “inactive”. A word on the AC50: it is the concentration at which the activity in the assay is half-maximal. As for `O=C1c2ccc(O)c(O)c2C(=O)c2c(O)ccc(O)c21`, the AC50 is 50 µM (active). With `O=C(c1ccccc1)c1ccccc1`, the compound was called inactive.

Take `CC1=CC(=O)c2ccccc2C1=O`: the compound was called inactive.

Turning to `Clc1ccc2c(Cl)ccnc2c1`, the compound was classed as inactive. Same read-out and setting: as for `CCOC=O`, the entry is “inactive”; as for `Nc1ccc(O)c(C(=O)O)c1`, “inactive”.

`Oc1c(Cl)ccc(Cl)c1Cl`: the compound was called inactive. On the same count and under the same terms, under `CCOC=C(C(=O)OCC)C(=O)OCC` stands “inactive”. Consider `NC(C(F)(F)F)C(F)(F)F`, for which the compound was classed as inactive.

Take `O=C(OC(=O)C(F)(F)C(F)(F)F)C(F)(F)C(F)(F)F`: the call was inactive.

In the case of `CCCCCCCCCCCCCCCCCC[N+](C)(C)Cc1ccccc1`, the AC50 was 89.2 µM (active). With `NNC(=O)CCCCC(=O)NN`, the result was inactive.
